# Test results taken from PubChem BioAssay (NCI).
# Compounds without any hit were thinned out: in the full panel of roughly 79,000, 15% have a hit. A number with no mark means an inactive call. Active and inactive are the calls of the source. Cut-off read from the data, not from the text of the source: active = growth inhibition above about 70%; inactive = the rest.
# Columns and labels:
# [1] = NCI Yeast Anticancer Drug Screen. Data for the wt1 strain (AID 149);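 note: 0% = growth of vehicle-treated wt1 cultures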; conditions: S. cerevisiae wt1 strain (SPY 50644) growth inhibition, stronger effect = higher value
# How it was run: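 Compounds are added to wt1 yeast cultures. Growth is then measured. Inhibition is expressed relative to vehicle-treated controls.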
# [2] = NCI Yeast Anticancer Drug Screen. Data for the rad50EPP+ strain (AID 151);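 note: 0% = growth of vehicle-treated control cultures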; conditions: S. cerevisiae rad50 mutant strain, stronger effect = higher value
# How it was run: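 One strain with a rad50 alteration (rad50EPP+) was compound-treated, its growth then compared to that of vehicle controls.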
# [3] = NCI Yeast Anticancer Drug Screen. Data for the mgt1 strain (AID 153); conditions: S. cerevisiae mgt1 mutant growth inhibition, stronger effect = higher value
# How it was run: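 After exposure of the mgt1 yeast mutant to compound, growth was measured and reported as inhibition compared with vehicle controls.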
# [4] = NCI Yeast Anticancer Drug Screen. Data for the rad50 strain (AID 155);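 note: 0% = growth of vehicle-only cultures of the same strain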; conditions: S. cerevisiae rad50 strain growth inhibition, stronger effect = higher value
# How it was run: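 Inhibition values express reduced yeast growth in compound-treated cultures relative to vehicle-treated controls.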
# [5] = NCI Yeast Anticancer Drug Screen. Data for the rad14 strain (AID 159);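 note: 0% = growth of vehicle-treated control cultures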; conditions: S. cerevisiae rad14 strain growth inhibition, stronger effect = higher value
# How it was run: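 A mutant yeast strain defective in DNA damage repair is treated with compound; inhibition of its growth is scored against untreated, vehicle-exposed cultures.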
# [6] = NCI Yeast Anticancer Drug Screen. Data for the CLN2oe strain (AID 163);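 note: 0% = growth of vehicle-only control cultures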; conditions: S. cerevisiae CLN2oe strain, stronger effect = higher value
# How it was run: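 Here, growth inhibition in a cell-cycle-altered yeast strain after compound exposure was quantified against vehicle control growth.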
# [7] = NCI Yeast Anticancer Drug Screen. Data for the cln2 rad14 strain (AID 165);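 note: 0% = growth equal to vehicle treated cultures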; conditions: S. cerevisiae cln2 rad14 strain, stronger effect = higher value
# How it was run: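 Growth of compound-exposed yeast (cln2 rad14 genotype) measured and expressed as inhibition relative to vehicle.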
# [8] = NCI Yeast Anticancer Drug Screen. Data for the bub3 strain (AID 167); conditions: S. cerevisiae bub3 mutant strain, stronger effect = higher value
# How it was run: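 Steps: expose the mutant yeast strain to compound; grow alongside vehicle-treated cultures; measure growth; express inhibition against the vehicle cultures.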
# [9] = NCI Yeast Anticancer Drug Screen. Data for the mlh1 strain (AID 171);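 note: 0% = growth of vehicle-treated control cultures of the same strain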; conditions: S. cerevisiae mlh1 strain growth inhibition, stronger effect = higher value
# How it was run: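 Here the genetically defined yeast mutant is grown with each compound, and the extent to which its growth falls below that of vehicle-exposed cells is reported.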
# [10] = NCI Yeast Anticancer Drug Screen. Data for the sgs1 strain (AID 173);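 note: 0% = growth of vehicle-only control cultures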; conditions: S. cerevisiae sgs1 mutant, stronger effect = higher value
# How it was run: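 Relative growth inhibition, referenced to vehicle, was determined in a yeast strain with a defined alteration affecting DNA damage repair or cell cycle control after compound exposure.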
# [11] = NCI Yeast Anticancer Drug Screen. Data for the mlh1 rad18 strain (AID 175); conditions: S. cerevisiae mlh1 rad18 strain growth inhibition, stronger effect = higher value
# How it was run: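 In this whole-cell yeast screen, a strain with altered DNA damage repair is challenged with compound, and its growth is measured against matched vehicle-treated controls.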
# [12] = NCI Yeast Anticancer Drug Screen. Data for the rad18 strain (AID 177); conditions: S. cerevisiae rad18 mutant growth inhibition, stronger effect = higher value
# How it was run: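 Screen uses a yeast strain with a defined lesion in DNA damage repair; compound effect is read as loss of growth compared to untreated vehicle cultures.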
# [13] = NCI Yeast Anticancer Drug Screen. Data for the mec2-1 strain (AID 157); conditions: S. cerevisiae mec2-1 strain, stronger effect = higher value
# How it was run: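 Test agents were screened against the mec2-1 yeast strain, with defined DNA repair or cell cycle alteration. Growth was scored as inhibition against vehicle-only controls.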
# [14] = NCI Yeast Anticancer Drug Screen. Data for the sgs1 mgt1 strain (AID 161);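 note: 0% = growth of cultures given vehicle only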; conditions: S. cerevisiae sgs1 mgt1 strain, stronger effect = higher value
# How it was run: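 Mutant yeast exposed to compound; growth scored against vehicle-only wells.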
# [15] = NCI Yeast Anticancer Drug Screen. Data for the wt2 strain (AID 169);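 note: 0% = growth of vehicle-treated yeast cultures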; conditions: S. cerevisiae wt2 strain growth inhibition, stronger effect = higher value
# How it was run: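 Genetically defined yeast strains from a DNA-repair/cell-cycle panel were used. Compound-exposed yeast growth was measured, and the inhibition was calculated relative to vehicle treatment.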
# [16] = at 5.0 µM (retest, dose inferred, filed as 0.5)
# [17] = at 50.0 µM (retest, dose inferred, filed as 5.0)
structure (smiles),measurement,setting,value
Cc1ccc2oc(-c3cccc(N)c3)nc2c1,growth inhibition,[1]; at 1.2 µM,0%
same,growth inhibition,[1]; at 3.7 µM,-4%
same,growth inhibition,[1]; at 11.0 µM,2%
same,growth inhibition,[1]; at 33.0 µM,0%
same,growth inhibition,[1]; at 100.0 µM,5%
same,growth inhibition,[2]; at 1.2 µM,1%
same,growth inhibition,[2]; at 3.7 µM,2%
same,growth inhibition,[2]; at 11.0 µM,10%
same,growth inhibition,[2]; at 33.0 µM,23%
same,growth inhibition,[2]; at 100.0 µM,36%
same,growth inhibition,[3]; at 1.2 µM,-6%
same,growth inhibition,[3]; at 3.7 µM,-13%
same,growth inhibition,[3]; at 11.0 µM,-4%
same,growth inhibition,[3]; at 33.0 µM,6%
same,growth inhibition,[3]; at 100.0 µM,24%
same,growth inhibition,[4]; at 1.2 µM,-3%
same,growth inhibition,[4]; at 3.7 µM,4%
same,growth inhibition,[4]; [16],-7%
same,growth inhibition,[4]; at 11.0 µM,1%
same,growth inhibition,[4]; at 33.0 µM,12%
same,growth inhibition,[4]; [17],10%
same,growth inhibition,[4]; at 50.0 µM,17.4%
same,growth inhibition,[4]; at 100.0 µM,29%
same,growth inhibition,[5]; at 1.2 µM,1%
same,growth inhibition,[5]; at 3.7 µM,3%
same,growth inhibition,[5]; at 11.0 µM,9%
same,growth inhibition,[5]; at 33.0 µM,18%
same,growth inhibition,[5]; at 100.0 µM,27%
same,growth inhibition,[6]; at 1.2 µM,-5%
same,growth inhibition,[6]; at 3.7 µM,-6%
same,growth inhibition,[6]; at 11.0 µM,-4%
same,growth inhibition,[6]; at 33.0 µM,6%
same,growth inhibition,[6]; at 100.0 µM,15%
same,growth inhibition,[7]; [16],-42%
same,growth inhibition,[7]; [17],-2%
same,growth inhibition,[7]; at 50.0 µM,27.5%
same,growth inhibition,[8]; at 1.2 µM,-6%
same,growth inhibition,[8]; at 3.7 µM,-3%
same,growth inhibition,[8]; [16],9%
same,growth inhibition,[8]; at 11.0 µM,9%
same,growth inhibition,[8]; at 33.0 µM,23%
same,growth inhibition,[8]; [17],36%
same,growth inhibition,[8]; at 50.0 µM,23.4%
same,growth inhibition,[8]; at 100.0 µM,35%
same,growth inhibition,[9]; at 1.2 µM,-4%
same,growth inhibition,[9]; at 3.7 µM,6%
same,growth inhibition,[9]; at 11.0 µM,-2%
same,growth inhibition,[9]; at 33.0 µM,2%
same,growth inhibition,[9]; at 100.0 µM,21%
same,growth inhibition,[10]; at 1.2 µM,-1%
same,growth inhibition,[10]; at 3.7 µM,0%
same,growth inhibition,[10]; at 11.0 µM,2%
same,growth inhibition,[10]; at 33.0 µM,5%
same,growth inhibition,[10]; at 100.0 µM,10%
same,growth inhibition,[11]; [16],-7%
same,growth inhibition,[11]; [17],28%
same,growth inhibition,[11]; at 50.0 µM,-6%
same,growth inhibition,[12]; at 1.2 µM,-2%
same,growth inhibition,[12]; at 3.7 µM,-4%
same,growth inhibition,[12]; at 11.0 µM,3%
same,growth inhibition,[12]; at 33.0 µM,17%
same,growth inhibition,[12]; at 100.0 µM,53%
O=Cn1c2ccccc2c2ccccc21,growth inhibition,[1]; at 1.2 µM,-16%
same,growth inhibition,[1]; at 3.7 µM,-14%
same,growth inhibition,[1]; at 11.0 µM,-8%
same,growth inhibition,[1]; at 33.0 µM,-7%
same,growth inhibition,[1]; at 100.0 µM,23%
same,growth inhibition,[2]; at 1.2 µM,-54%
same,growth inhibition,[2]; at 3.7 µM,-27%
same,growth inhibition,[2]; at 11.0 µM,0%
same,growth inhibition,[2]; at 33.0 µM,10%
same,growth inhibition,[2]; at 100.0 µM,91% (active)
same,growth inhibition,[4]; at 1.2 µM,-42%
same,growth inhibition,[4]; at 3.7 µM,-4%
same,growth inhibition,[4]; [16],63%
same,growth inhibition,[4]; at 11.0 µM,9%
same,growth inhibition,[4]; at 33.0 µM,-1%
same,growth inhibition,[4]; [17],90% (active)
same,growth inhibition,[4]; at 50.0 µM,64.2%
same,growth inhibition,[4]; at 100.0 µM,82% (active)
same,growth inhibition,[13]; at 1.2 µM,-51%
same,growth inhibition,[13]; at 3.7 µM,-30%
same,growth inhibition,[13]; [16],57%
same,growth inhibition,[13]; at 11.0 µM,-33%
same,growth inhibition,[13]; at 33.0 µM,-23%
same,growth inhibition,[13]; [17],90% (active)
same,growth inhibition,[13]; at 50.0 µM,44.4%
same,growth inhibition,[13]; at 100.0 µM,31%
same,growth inhibition,[5]; at 1.2 µM,-32%
same,growth inhibition,[5]; at 3.7 µM,-20%
same,growth inhibition,[5]; at 11.0 µM,-19%
same,growth inhibition,[5]; at 33.0 µM,-20%
same,growth inhibition,[5]; at 100.0 µM,25%
same,growth inhibition,[14]; [16],-16%
same,growth inhibition,[14]; [17],46%
same,growth inhibition,[14]; at 50.0 µM,33.5%
same,growth inhibition,[6]; at 1.2 µM,-12%
same,growth inhibition,[6]; at 3.7 µM,-15%
same,growth inhibition,[6]; at 11.0 µM,1%
same,growth inhibition,[6]; at 33.0 µM,-21%
same,growth inhibition,[6]; at 100.0 µM,39%
same,growth inhibition,[7]; [16],59%
same,growth inhibition,[7]; [17],74% (active)
same,growth inhibition,[7]; at 50.0 µM,20.6%
same,growth inhibition,[8]; at 1.2 µM,-26%
same,growth inhibition,[8]; at 3.7 µM,-8%
same,growth inhibition,[8]; [16],42%
same,growth inhibition,[8]; at 11.0 µM,13%
same,growth inhibition,[8]; at 33.0 µM,-21%
same,growth inhibition,[8]; [17],66%
same,growth inhibition,[8]; at 50.0 µM,60.9%
same,growth inhibition,[8]; at 100.0 µM,60%
same,growth inhibition,[15]; at 1.2 µM,-12%
same,growth inhibition,[15]; at 3.7 µM,-21%
same,growth inhibition,[15]; at 11.0 µM,-7%
same,growth inhibition,[15]; at 33.0 µM,-18%
same,growth inhibition,[15]; at 100.0 µM,46%
same,growth inhibition,[9]; at 1.2 µM,-18%
same,growth inhibition,[9]; at 3.7 µM,-17%
same,growth inhibition,[9]; at 11.0 µM,4%
same,growth inhibition,[9]; at 33.0 µM,-2%
same,growth inhibition,[9]; at 100.0 µM,65%
same,growth inhibition,[10]; at 1.2 µM,-32%
same,growth inhibition,[10]; at 3.7 µM,-37%
same,growth inhibition,[10]; at 11.0 µM,-8%
same,growth inhibition,[10]; at 33.0 µM,-15%
same,growth inhibition,[10]; at 100.0 µM,57%
same,growth inhibition,[11]; [16],54%
same,growth inhibition,[11]; [17],97% (active)
same,growth inhibition,[11]; at 50.0 µM,70.8% (active)
